Screening results from PubChem BioAssay.
BAZ2B inh: blocks human BAZ2B; AID 504333; AlphaScreen BAZ2B-H3K14Ac peptide displacement; Potency, µM (top dose mostly 114 µM), most hits filed as inhibitors; Q9UIF8; hit rate 4.4% among 360,000; also: nearly all actives have a fitted effect of over 60% in size
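Protein-peptide AlphaScreen: BAZ2B 50 nM, b-H3K14Ac 50 nM, 1x PBS pH 7.4 + 0.01% Tween-20. Preincubation 30 min RT; cpd 30 min RT (top 110 uM); beads 20 min RT, light-protected.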
CtBP-E1A inh: blocks the CtBP interaction with E1A; activity change, % (concentration not given with the values); AlphaScreen GST-E1A/His-CtBP binding, 1536-well; stronger effect = lower value; hit rate 0.49% among 340,000; in the data active = activity change below about -65%; inconclusive = mostly about -30% to -63%
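Homogeneous bead-based format: GST-tagged E1A captured on glutathione donor beads, His-tagged CtBP on nickel acceptor beads; compounds precede bead addition by 2 h at 37 °C.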
TDP1 inh: inhibitors of human tyrosyl-DNA phosphodiesterase TDP1 | recombinant TDP1, AlphaScreen DNA substrate cleavage | Q9NUW8 | hit rate 0.28% among 350,000 | AID 485290 | Potency, µM (titrated, usually from 130 µM), most hits filed as inhibitors; also: nearly all actives have a fitted effect of over 40% in size
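Recombinant E. coli-expressed Tdp1 (1 nM) preincubated with compound 15 min at RT, then 5'-biotin/3'-phosphotyrosine-FITC DNA substrate (15 nM) added for 5 min. AlphaScreen beads (10 ug/ml) added, 10 min RT; tyrosine-FITC cleavage read as signal loss.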
Six1-Eya2 blk: Six1/Eya2 interaction inhibition. AID 651725. hit rate 0.56% among 360,000. activity change, % (no concentration beside the values). AlphaScreen GST-Six1/His-Eya2 binding, biochemical; stronger effect = lower value. Q15475+O00167; in the data active = activity change below about -65%; inconclusive = mostly about -30% to -63%
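Homogeneous AlphaScreen proximity assay pairing GST-Six1 with His-tagged Eya2 (added as 5X mix: 250 nM and 500 nM) in 50 mM Tris pH 8.0, 300 mM NaCl, 1 mM TCEP. Glutathione donor and nickel acceptor beads; 1 h, 37 °C, dark.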
HP1b chromo inh: inhibitors of HP1-beta chromodomain binding to methylated histone tails; P83916; hit rate 0.56% among 390,000; AID 540317; Potency, µM (top dose mostly 114 µM), usual class: inhibitors; AlphaScreen HP1-beta / biotin-H3K9me3 peptide binding; also: nearly all actives have a fitted effect of over 70% in size
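AlphaScreen: HP1-beta (50 nM) preformed 30 min with biotin-H3(1-18)K9me3 peptide (50 nM) in PBS pH 7.4, 0.01% Tween-20. Compound added for 30 min at RT, then streptavidin donor/nickel chelate acceptor beads (10 ug/mL) for 30 min.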
JMJD2A Tudor: blocks the human JMJD2A Tudor domain; hit rate 4.4% among 390,000; Potency, µM (series often up to 114 µM), actives largely listed as inhibitors; AlphaScreen JMJD2A-Tudor / H3K4me3 peptide binding; AID 504339; also: nearly all actives have a fitted effect of over 50% in size
Hits are given with their value; i = inactive; ? = inconclusive; nt = not tested or not shown; ! = not active in a repeat; [ ] = dose if it differs, or a comment. An excerpt weighted towards active compounds, which were near 5.3% of everything screened. Unless noted, calls follow the shape of the dose curve; as a rule, active = well fitted inhibition curve with a large enough effect; inconclusive = small, poorly fitted or top-dose-only effect; inactive = no such curve, though single readings can be large or run the other way.

SMILES	BAZ2B inh	CtBP-E1A inh	TDP1 inh	Six1-Eya2 blk	HP1b chromo inh	JMJD2A Tudor
O=C(N/N=C/c1cc(Cl)ccc1O)c1ccncc1	20µM	-95	i	-92	i	?
C=CCNCc1cccn1-c1sc2c(c1C#N)CCCC2	?	i	i	i	?	3.16µM
O=C(CSc1nc(-c2cccs2)nc2cc(=O)[nH]n12)Nc1cccc(C(F)(F)F)c1	50.1µM	nt	i	nt	i	i
Nc1nc(CN2CCCCCC2)nc(Nc2ccc(F)cc2)n1	7.1µM	i	i	i	i	79µM
Cc1cc(C(=O)CSc2nnnn2C)c(C)n1Cc1ccco1	70.8µM	i	i	i	i	?
CCc1nnc(NC(=O)c2ccc(S(=O)(=O)N(CC)Cc3ccccc3)cc2)o1	50µM	i	i	i	i	i[11.4 µM]
COc1cc2ccccc2cc1C(=O)Nc1ccc(Cl)c(-c2nc3ccccc3o2)c1	i	nt	i[12.3 µM]	nt	i	i
CCn1c(C)nnc1SCC(=O)Nc1cccc(C(F)(F)F)c1	i	i	i	i	i	i
Cc1ccn2c(=O)cc(COc3ccc(NC(=O)C(C)(C)C)cc3)nc2c1	i	nt	i	nt	i	i
Cc1ccc(NC2=NCCC2)cc1Cl	i	i	i	i	i	i
Cc1ccc(CNCC(=O)Nc2ccc(N3CCOCC3)cc2)cc1	35µM	i	i	i	40µM	1.4µM
Cn1c(-n2cccc2)c(-c2c(-c3ccccc3)[nH]c3c2c(=O)[nH]c(=O)n3C)c(=O)[nH]c1=O	79µM	nt	?	nt	i	i
COc1ccccc1C=NN1CCCCCC1	nt	i	nt	i	?	44.7µM
O=C(NCCCn1ccnc1)c1ccc(Cl)cc1	i	i	i	i	i	i
COc1ccc(-n2cc(-c3ccccc3)c3c(Nc4ccc(OC)c(OC)c4)ncnc32)cc1	i	nt	i	nt	i	i
CCC(NC(=O)CCc1c(C)c2cc3c(-c4ccccc4)coc3cc2oc1=O)C(=O)O (stereo unspecified)	i	-77	nt	i	i	i
COc1ccc(-c2nc3n(n2)C(=O)CC(c2ccco2)S3)cc1 (stereo unspecified)	?	i	i	i	i	31.6µM
CC(C)(C)c1ccc(C(=O)NCCc2csc3nc(-c4ccccc4F)nn23)cc1	i	nt	i	nt	i	i
COc1cc(Nc2nc3ccc(Cl)cc3nc2-n2nc(C)cc2C)cc(OC)c1	i	nt	i	nt	i	i
COc1ccc2oc(=O)c(/C(N)=N/NC(=O)c3ccncc3)cc2c1	i	i	50µM	i	i	?
O=C(NN1CCOCC1)c1ccc(Cl)c([N+](=O)[O-])c1	i	i	i	i	i	i
CC[n+]1c(/C=C/Nc2ccccc2)sc2ccccc21	i	i	i	i	i	i
O=C(Nc1ccc(NC(=O)C2CC2)nc1)c1ccccn1	?	i	i	i	i	44.7µM
COC(=O)N[C@@H](c1cccc(F)c1)C(C(C)=O)C(=O)OC (stereo partly specified)	nt	nt	i	nt	nt	nt
O=c1c(-c2ccccc2)c(-c2ccccc2)oc2cc(O)cc(O)c12	71µM	i	nt	i	i	?
SMILES	BAZ2B inh	CtBP-E1A inh	TDP1 inh	Six1-Eya2 blk	HP1b chromo inh	JMJD2A Tudor
C=CCSc1nnc(-c2cc3c(-c4ccccc4)nn(C)c3s2)n1C	i	-76	i	-75	i	i
Cc1cccc(NS(=O)(=O)c2ccc3[nH]c(=O)ccc3c2)c1C	i	nt	i	nt	i	i
O=c1cc(-c2ccccc2)oc2cc(O)c(O)c(O)c12	nt	i	i	i	i	?
Clc1nc(Cl)nc(-c2cn(-c3ccccc3)c3ccccc23)n1	?	nt	i	i	i	79µM
COc1cc(C(CCN2CCCC2)c2c(OC)cc(OC)c3c2OC(=O)CC3c2ccc(N(C)C)cc2)cc(OC)c1OC (stereo unspecified)	nt	nt	i	nt	?	28µM
CCOC(=O)C1CCN(Cc2ccc(OC)cc2OC)CC1	?	i	nt	i	?	1.8µM
COCCN1C(=O)/C(=C/c2ccc(Oc3ccc([N+](=O)[O-])cn3)c(OC)c2)SC1=Nc1ccccc1	i	i	i	i	i	?
Cc1cc(C)c(C(=O)C(C)OC(=O)c2ccccn2)cc1C (stereo unspecified)	79µM	i	i	i	i	50µM
O=C(Cc1ccccc1I)Nc1ccccc1	nt	nt	i	nt	nt	nt
Cc1ccc(C(=O)NCCCn2ccnc2)cn1	50µM	i	i	i	i	i
Cc1ccc(C2CCN(C(=O)c3cnn(-c4ccc(C)c(C)c4)c3C3CCN(C(=O)OC(C)(C)C)CC3)C2)cc1 (stereo unspecified)	i	nt	i	nt	i	i
Cc1cc(C(=O)CSc2nc(N)cc(N)n2)c(C)n1-c1cccc(F)c1	?	i	i	i	?	28.2µM
COc1cc(F)c(S(=O)(=O)N2CCN(S(=O)(=O)c3ccc(N)cc3)CC2)c(F)c1	nt	nt	i	nt	nt	i
O=C1C(NS(=O)(=O)c2ccc(Br)cc2)=C(N2CCCCC2)C(=O)c2ccccc21	5µM	nt	i	?	10µM	8.9µM
COc1ccc(/C=C2/SC(=O)N(CC(O)Cn3c4ccccc4c4ccccc43)C2=O)cc1 (stereo unspecified)	i	i	i	i	i	79µM
COc1n[nH]c(C(=O)Nc2nc3ccccc3s2)c1[N+](=O)[O-]	56µM	i	i	i	i	i
O=C(CC(=O)N/N=C/c1ccccc1O)NCc1cccnc1	?	i	i	-90	i	i
CCOC(=O)C1CCN(S(=O)(=O)c2ccc(OCC)cc2)CC1	i	i	i	i	i	i
CCOc1ccc(OCCn2ccnc2)cc1	50µM	i	i	i	?	5µM
CCc1ccc(NC(=O)CSc2nc(-c3ccc(C)cc3)nc3c2Cc2c(CO)cnc(C)c2O3)cc1	50µM	nt	?	nt	i	i
Cc1sc2ncn(CC(=O)Nc3cccc(C(F)(F)F)c3)c(=O)c2c1S(=O)(=O)N1CCN(C)CC1	i	nt	i	nt	i	i
COc1ccc(C(=O)Nc2nc3ccc(S(C)(=O)=O)cc3s2)cc1	i	i	i	i	i	i
C=CCn1c(COc2cccc3ccc(C)nc23)nnc1SCC(=O)O	i	i	i	i	i	28µM
COc1ccccc1/C=C/C=N/n1c(-c2cc(-c3ccccc3)n[nH]2)n[nH]c1=S	i	i	i	i	i	?
Cc1ccc(S(=O)(=O)N2CCOCC2)cc1NC(=O)CNCc1ccc(Cl)cc1Cl	nt	nt	i	i	i	i
COc1ccccc1CNC(=O)c1ccc2nc(-c3ccccc3)c(-c3ccccc3)nc2c1	i	nt	i	nt	i	i
